Values joined by “and” are separate entries in the source; they are usually repeats but may differ in a detail not shown here. Equal values may be shown once. Results filed as inconclusive are left out. More than one record can exist for a structure, and the calls need not agree. Active and inactive are the calls of the source. Unless noted, the call rests on the fitted dose curve; in most records, active means well fitted curve in the direction sought with a large enough effect in the repeat runs; inconclusive means weak or mixed curves; inactive means no such curve, though single readings can be large; an effect the other way counts as inactive or inconclusive.

Test [1] is described as follows: A CellTox Green Cytotoxicity Assay to monitor cytotoxicity in HepG2 cells - 0 hour (AID 1224882). Further: nearly all actives have a fitted effect of over 35% in size. A digest of the protocol: (§1)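 HepG2 cells, 600/well, preincubated 5 h with CellTox Green dye, then exposed to Tox21 compounds in DMSO at 37 C for up to 40 h. Dead-cell DNA fluorescence read at the indicated time point.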
Test [2] in a line: A CellTox Green Cytotoxicity Assay to monitor cytotoxicity in HepG2 cells - 32 hour (AID 1224883). Further: nearly all actives have a fitted effect of over 50% in size. Further: potency means the concentration at half of the fitted maximal effect. In outline:
as §1

Test [3] in a line: A CellTox Green Cytotoxicity Assay to monitor cytotoxicity in HEK293 cells - 8 hour (AID 1224884). Further: nearly all actives have a fitted effect of over 35% in size. A digest of the protocol:
(§2)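 HEK293 cells, 600/well, were preincubated 5 hours and then exposed to compounds at 37 C for up to 40 hours. A cell-impermeant cyanine dye staining dead-cell DNA was read by fluorescence at 0, 8, 16, 24, 32 and 40 h time points.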

Test [4] is described as follows: qHTS RealTime-Glo MT Cell Viability Assay in HepG2 cells - 16 hour (AID 1224885). Further: nearly all actives have a fitted effect of over 50% in size. A digest of the protocol:
(§3)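 qHTS, HepG2, 600 cells/well, RealTime-Glo (NanoLuc + prosubstrate) added with cells; 5 h preincubation; DMSO compound addition; 37 C; luminescence at 0/8/16/24/32/40 h.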
Background: qHTS replaces the single test concentration by a dilution series.

The nature of test [5]: qHTS RealTime-Glo MT Cell Viability Assay in HEK293 cells - 24 hour (AID 1224886). Further: nearly all actives have a fitted effect of over 50% in size. Further: potency means the concentration at half of the fitted maximal effect. A digest of the protocol:
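Assay medium contained NanoLuc luciferase plus cell-permeant prosubstrate, added with HEK293 cells at 600 cells/well. After 5 h at 37 C/5% CO2 compounds were added; plates stayed at 37 C for 40 h with serial luminescence reads.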

The nature of test [6]: qHTS RealTime-Glo MT Cell Viability Assay in HEK293 cells - 8 hour (AID 1224887). Further: top concentration of the series differs between compounds; nearly all actives have a fitted effect of over 50% in size. A digest of the protocol:
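600 cells/well were plated with the nonlytic NanoLuc/prosubstrate reagent, pre-incubated 5 h, then given 23 nL of compound in DMSO. Incubation at 37 C for 40 h, with luminescence from viable-cell-reduced substrate read repeatedly from 0 h.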

A short description of test [7]: A CellTox Green Cytotoxicity Assay to monitor cytotoxicity in HEK293 cells - 16 hour (AID 1224888). Further: nearly all actives have a fitted effect of over 35% in size. In outline: as §2
The nature of test [8]: qHTS RealTime-Glo MT Cell Viability Assay in HepG2 cells - 0 hour (AID 1224889). Further: nearly all actives have a fitted effect of over 50% in size. A digest of the protocol:
as §3

Test [9] in a line: A CellTox Green Cytotoxicity Assay to monitor cytotoxicity in HepG2 cells - 8 hour (AID 1224890). Further: nearly all actives have a fitted effect of over 45% in size. Further: potency means the concentration at half of the fitted maximal effect. In outline: as §1
Test [10] can be described thus: qHTS assay to identify small molecule antagonists of the estrogen receptor alpha (ER-alpha) signaling pathway using the BG1 cell line in the presence of 0.1 nM 17-beta-estradiol - cell viability counter screen (AID 1259241). Further: nearly all actives have a fitted effect of over 40% in size. In outline:
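Viability in VM7Luc4E2 cells after 22 hr compound exposure under 0.1 nM 17beta-estradiol stimulation, by CellTiter-Fluor.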

The nature of test [11]: qHTS assay to identify small molecule antagonists of the androgen receptor (AR) signaling pathway using the MDA cell line in the presence of 0.5 nM R1881 - cell viability counter screen (AID 1259242). Further: nearly all actives have a fitted effect of over 45% in size. Further: potency means the concentration at half of the fitted maximal effect. A digest of the protocol: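 MDA-kb2 cells (MMTV-luciferase, AR/GR responsive) were treated with compounds plus 0.5 nM R1881 (final) for 16 hr at 37C, 0% CO2. Viability was then read in the same wells as live-cell protease fluorescence (CellTiter-Fluor, 30 min).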

Test [12] can be described thus: qHTS assay to identify small molecule HDAC inhibitors (AID 1259364). Further: top concentration of the series differs between compounds; nearly all actives have a fitted effect of over 45% in size. In outline:
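Wild-type HCT-116 cells, plated overnight at 37 C, exposed to compounds 2 hr at 37 C; luminogenic HDAC-Glo substrate then added 30 min at room temperature. Luminescence reports relative endogenous class I/II HDAC activity.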

A short description of test [13]: qHTS assay to identify small molecule agonists of the sonic hedgehog signaling (Shh) pathway - cell viability counter screen (AID 1259366). Further: nearly all actives have a fitted effect of over 50% in size. Further: potency means the concentration at half of the fitted maximal effect. In outline: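 Stable Gli1-Luc NIH/3T3 clone, 2,000 cells/well. Compound exposure 24hr at 37C. Read-out: CellTiter-Fluor fluorescence.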
Test [14] can be described thus: qHTS assay to identify small molecule antagonists of the sonic hedgehog signaling (Shh) pathway - cell viability counter screen (AID 1259367). Further: nearly all actives have a fitted effect of over 55% in size. Further: potency means the concentration at half of the fitted maximal effect. In outline: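 Seed 3T3 Gli1-Luc cells at 2,000 per well; incubate 4 hr; add compound in DMSO, then conditioned medium; incubate at 37C with 5% CO2; add CellTiter-Fluor after 23 hr; read fluorescence 1 hr later.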
Test [15] in a line: qHTS assay to identify small molecule agonists of the sonic hedgehog signaling (Shh) pathway (AID 1259368; calls by dose curve;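 further: NIH/3T3-derived 3T3Gli1-Luc cells carrying a stable Gli1-driven firefly luciferase reporter; series mostly up to about 92 µM; nearly all actives have a fitted effect of over 15% in size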). In outline:
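NIH/3T3-derived 3T3Gli1-Luc cells with stably integrated Gli1-driven firefly luciferase, 2,000 cells/well, compounds added after 4 hr. Incubated 24 hr at 37C, 5% CO2; luminescence read after 30 min with luciferase reagent at room temperature.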

Test [16] in a line: qHTS assay to identify small molecule antagonists of the sonic hedgehog signaling (Shh) pathway (AID 1259369; calls by dose curve; further: nearly all actives have a fitted effect of over 45% in size; further: potency means the concentration at half of the fitted maximal effect). In outline: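 NIH/3T3-derived Gli1-Luc reporter cells plated 4 h, dosed with compound, then stimulated with conditioned medium for 24 h at 37 C. Firefly luciferase luminescence read after 30 min with detection reagent at room temperature.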
The nature of test [17]: qHTS assay to identify small molecule phospholipidosis (PLD) inducers (AID 1259344; active means well fitted curve in the direction sought with a large enough effect; an effect the other way counts as inactive or inconclusive). A digest of the protocol:
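Quantitative HTS in HepG2: compound plus LipidTOX Red dye for 24 h, paraformaldehyde fixation with Hoechst 33342, widefield high-content imaging; amiodarone as positive and DMSO as negative control.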

Test [18] is described as follows: qHTS assay to identify small molecule HDAC inhibitors - cell viability counter screen (AID 1259365). In outline: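 Cytotoxicity was gauged in wild-type HCT-116 cells after a brief 2hr treatment with DMSO-dissolved compounds at 37C and 5% CO2, using CellTiter-Glo luminescence developed for 30min at room temperature.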

`CCCCCCCCCCCC[N+](C)(C)C`: the Potency entry in [1], in test [3], in test [4], in test [6], in test [7] and in test [8] was “inactive” each time. For the same molecule, the Potency entry in test [9], in test [10], in [12] and in test [15] was “inactive” throughout. The Potency was 43.5 µM (active) and 49 µM (active) and 43.6 µM (active) in [2]; 4.89 µM (active) in test [5]; “inactive and 24.3 µM (active)” in test [11]; 43.1 µM (active) and 61.1 µM (active) and 54.5 µM (active) in test [13]; 60.9 µM (active) and 61.1 µM (active) and 30.6 µM (active) in [14]; 384 nM (active) and 24.3 nM (active) and 6.86 µM (active) in test [16].
Take `CC(C)(C)NC(=O)[C@@H]1CN(Cc2cccnc2)CCN1C[C@@H](O)C[C@@H](Cc1ccccc1)C(=O)N[C@H]1c2ccccc2C[C@H]1O`: the Potency entry in test [1], in [2], in test [3], in [4], in test [5] and in test [6] was “inactive” in each case. Besides, the Potency entry in [7], in test [8], in test [9], in test [10], in [11] and in [17] was “inactive” each time. Further, the Potency entry in test [16] was “inactive”.
With `Cc1occc(=O)c1OC(=O)C(C)C`, the Potency result in [1], in [2], in [3], in test [4], in test [5] and in test [6] was “inactive” each time. Further, the Potency entry in test [7], in [8], in test [9], in test [10], in test [11] and in test [18] was “inactive” each time. Besides, the Potency entry in [13], in [14], in test [15] and in [16] was “inactive” each time.
Take `CCCN[C@H]1CCc2nc(N)sc2C1`: the Potency entry in test [1], in test [2], in test [3], in test [4], in test [5] and in [6] was “inactive” each time. Moreover, the Potency result in test [7], in test [8], in [9], in test [10], in [11] and in test [17] was “inactive” each time. Moreover, the Potency entry in test [18], in test [13], in test [14] and in [16] was “inactive” each time.
Take `Cc1ccnc2c1NC(=O)c1cccnc1N2C1CC1`: the Potency result in test [1], in [2], in test [3], in test [4], in [5] and in test [6] was “inactive” in each case. Further, the Potency result in test [7], in [8], in [9], in test [10], in test [17] and in [12] was “inactive” throughout. Further, the Potency result in test [13], in [14], in test [15] and in [16] was “inactive” throughout.
As for `Cc1cccc2n[nH]nc12`, the Potency result in test [1], in [2], in test [3], in test [4], in test [5] and in test [6] was “inactive” in each case. The Potency result in test [7], in [8], in test [10], in [11], in test [13] and in test [14] was “inactive” in each case. In addition, the Potency entry in test [16] was “inactive”. Further, the Potency result in test [9] is “inactive and 43.6 µM (active)”.
For the molecule `CC(N)=O`, the Potency entry in [1], in test [2], in test [3], in [4], in test [5] and in [6] was “inactive” in each case. The Potency entry in [7], in [8], in test [9], in test [10], in [12] and in test [18] was “inactive” in each case. Further, the Potency result in [13], in [14], in test [15] and in [16] was “inactive” each time.

For the origin of these results see PubChem BioAssay (Tox21).
